Screening results deposited in PubChem BioAssay by several laboratories.
This is a sample that favours compounds with a hit; in the whole collection about 13% have one here.
CHOP inhibitor: CHOP inhibition in unfolded protein response; CHO-K1 CHOP-promoter luciferase, tunicamycin-induced, 15-18 h; inhibition, % at 10 µM; 220,000 compounds, 3.8% hits;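 active = compounds that reduced the stress-induced luciferase reporter signal by more than about 70% of percent inhibition, limit read from the data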
RAM network inh: inhibitors of the yeast RAM network; inhibition, % at 50 µM; S. cerevisiae dse1pr::URA3 reporter, 5-FOA growth OD615, 2 d; analog-sensitive cbk1-as2 kinase mutant strain; 190,000 compounds, 1.8% hits;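 active = inhibition above a set limit, 3 SD over mean compound inhibition, cut at about 8.4% in these data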;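 also: inhibition rescues growth on 5-FOA so higher OD means more RAM inhibition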
Lmaj promast: Leishmania major promastigote growth inhibition; 200,000 compounds, 9% hits; inhibition, % at 10 µM; Leishmania major promastigotes, resazurin fluorescence viability; AID 1063; in the data active = inhibition above about 50%;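 also: promastigotes grown with compound for 44 hours at 28 °C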
WT yeast gro inh: growth inhibition of WT yeast, mitochondrial fusion screen. mitochondrial fusion phenotypic screen, WT strain. inhibition, % at 10 µM. 190,000 compounds, 2.1% hits. AID 1362; in the data active = inhibition above about 58%; tested in S. cerevisiae
Of the large screens only hits and unclear results are named; the others gave an inactive call.

O=C(NCCc1c[nH]c2ccccc12)C(=O)NCC(c1cccnc1)N1CCN(c2ccccc2)CC1 (centres undefined)	Lmaj promast 100
Cc1c(C(=O)NC(=S)Nc2ccc(NC(=O)c3cccs3)cc2)cccc1[N+](=O)[O-]	Lmaj promast 98.0 (no result: CHOP inhibitor, RAM network inh, WT yeast gro inh)
Fc1ccc(CSc2ccc3nnc(-c4ccccn4)n3n2)cc1	Lmaj promast 96
COc1ccc([N+](=O)[O-])cc1N(CC(=O)N1CCCC1)S(C)(=O)=O	none
CCOCC(=O)Nc1c(C(=O)Nc2ccc(OC)cc2OC)oc2ccccc12	RAM network inh 11
CC(C)C(=O)NNc1ccc(C(F)(F)F)cn1	none (no result: RAM network inh, Lmaj promast, WT yeast gro inh)
CC(Sc1nc(-c2ccccc2)cc(C(F)(F)F)n1)C(=O)N1CCOCC1 (centres undefined)	none
Cc1ccc(NC(=O)CCSCCC(=O)Nc2ccc(C)c(C)c2)cc1C	RAM network inh 9.8
COc1ccc(NS(=O)(=O)c2ccc(OC)c(NC(=O)CCC3CCCCC3)c2)cc1	none
Cc1ccc(C)c(Nc2nc(N)c3ccccc3n2)c1	Lmaj promast 98
Cc1cc(-c2cccc([N+](=O)[O-])c2)nc2ccccc12	none
CCOC(=O)N1CCN(CCC(=O)Nc2cc([N+](=O)[O-])ccc2OC)CC1	none
C=CCn1c(SCC(=O)Nc2sc(C)c(C)c2C(=O)OCC)nnc1-c1sc(N)nc1C	RAM network inh 11
N=c1c2c(-c3ccccc3)c(-c3ccccc3)n(Cc3ccco3)c2ncn1CCCn1ccnc1	Lmaj promast 100
C=CCn1c(SCC(=O)NC2CCCCC2)nnc1-c1sc(N)nc1C	none
COc1ccc(N2CCN(C(=O)c3cc4c(-c5cccc(OC)c5)nn(C)c4s3)CC2)cc1	Lmaj promast 62
c1ccc2c(c1)oc1c(N3CCN(Cc4ccc5c(c4)OCO5)CC3)ncnc12	Lmaj promast 94.5, WT yeast gro inh 75.6
NNC(=O)C1CCCN1S(=O)(=O)c1ccc(Cl)cc1 (centres undefined)	none
COc1ccc(-c2cc(C(F)(F)F)nc(SCCC(=O)N3CCCC3)n2)cc1	RAM network inh 8.8
CCN(C(=O)c1ccc2c(Cl)c3c(nc2c1)CCC3)c1ccc(C)c(C)c1	CHOP inhibitor 91, WT yeast gro inh 94
COc1ccc(C2c3ccc(O)cc3Oc3ncn(Cc4ccco4)c(=N)c32)cc1OC (centres undefined)	none (no result: RAM network inh, Lmaj promast, WT yeast gro inh)
COc1ccc2c(C)nc(N/C(N)=N/S(=O)(=O)c3ccc(C)cc3)nc2c1	none
CC1(C)Cc2ccccc2C(CSc2ccccc2C(=O)O)=N1	none
CCOc1cc(/C=C2/C(=N)N3OC(C)=CC3=NC2=O)ccc1OCCOc1ccccc1	CHOP inhibitor 92
NNC(=O)Cn1c(SCc2ccccc2)nc2ccccc21	none
COc1ccc(CCNC(=S)NCCc2c[nH]c3ccccc23)cc1	Lmaj promast 91
CCOC(=O)C(Oc1ccc2c(-c3ccccc3)cc(=O)oc2c1)c1ccccc1 (centres undefined)	Lmaj promast 78.4
Cc1ccc(Nc2nc(NCCCN3CCOCC3)nc(N)c2[N+](=O)[O-])cc1	Lmaj promast 50.9
Cc1nc2c(-c3ccc(F)cc3)c(C)nn2c(C)c1CCC(=O)NC(C)CCc1ccco1 (centres undefined)	Lmaj promast 100
COC(=O)C(Oc1ccc2c(-c3ccc(OC)cc3)cc(=O)oc2c1)c1ccccc1 (centres undefined)	none
CC(C)(C)C(=O)Nc1nnc(COc2ccc(Cl)cc2)s1	none (no result: RAM network inh, Lmaj promast, WT yeast gro inh)
COc1ccc(C(C[N+](=O)[O-])c2c(-c3ccccc3)cc3ccccn23)cc1 (centres undefined)	Lmaj promast 100
O=C(CCc1ccc(S(=O)(=O)N2CCOCC2)cc1)N/N=C/c1ccc(O)c(O)c1O	none
C=CCn1c(-c2cccnc2Cl)nc2ccccc21	none
CC(C)c1ccc2[nH]c3c(c2c1)CCC/C3=N\NC(=O)c1ccncc1	none (no result: RAM network inh, Lmaj promast, WT yeast gro inh)
Cc1cccc(C(=O)N2CCN(Cc3ccc4c(c3)OCO4)CC2)c1	none
COc1ccc(N2CCN(c3cc(C)c4ccc(C)cc4n3)CC2)cc1	none
Cc1noc(NS(=O)(=O)c2ccc(NC(=O)C34CC5CC(C3)CC(n3cnc(Br)n3)(C5)C4)cc2)c1C	none
COCCCNc1nc2c(-c3ccc(Cl)cc3)nnn2c2ccccc12	none
COc1ccc(/C=N/n2c(N)nc3ccccc32)cc1OC	none
CN(C(=O)COC(=O)c1ccc2ccccc2n1)C1CCS(=O)(=O)C1 (centres undefined)	none
COc1ccccc1NS(=O)(=O)c1ccc(N2CCOCC2)c(NC(=O)c2ccco2)c1	Lmaj promast 69.1
Cc1ccc2oc(=O)c3cnn(CC(=O)N(CCCN4CCOCC4)Cc4ccco4)c3c2c1	none
c1ccc(C(c2ccccc2)c2noc(CN3CCN(CC4CC4)CC3)n2)cc1	Lmaj promast 55.1
O=c1oc(-c2ccccc2NS(=O)(=O)c2ccc3ccccc3c2)nc2ccccc12	Lmaj promast 92
O=C(CC1C(=O)NCCN1Cc1ccccc1C(F)(F)F)NCCn1cccn1 (centres undefined)	none
C=CCn1c(SCC(N)=O)nc(C)cc1=O	WT yeast gro inh 61
COC(=O)c1c(NC(NC(C)=O)C(Cl)(Cl)Cl)sc2c1CCCC2 (centres undefined)	none
Cc1c(NC(=O)CCCCCN2C(=O)c3ccccc3C2=O)c(=O)n(-c2ccccc2)n1C	none
CSc1ccccc1C(=O)NCc1ccc(C)cc1	none
Cc1cc(NC(=O)CC2CCCC2)n(-c2nc3ccccc3[nH]2)n1	CHOP inhibitor 85 (no result: WT yeast gro inh)
c1csc(-c2csc3nc(CN4CCOCC4)nc(NCc4ccc5c(c4)OCO5)c23)c1	WT yeast gro inh 64
O=C(COC(=O)/C=C/c1ccc(Cl)cc1)Nc1ccccc1-c1ccccc1	RAM network inh 8.7
CCCOP(=O)(OCCC)c1nc(-c2ccccc2)oc1NCc1ccccc1	none
CCOC(=O)c1ccc(Oc2nc(SC)nc(N(C)C)n2)cc1	none
CNC(=O)[C@@]1(C)C=C[C@@H](Cc2ccccc2)N1C(=O)OC	none
Cc1ccc(-n2cnc(N)c2C(=O)c2cccc([N+](=O)[O-])c2)cc1	none (no result: RAM network inh, Lmaj promast, WT yeast gro inh)
COC(=O)C1CCN(Cc2ccc(OCCCN3CCN(c4ccc([N+](=O)[O-])cc4)CC3)cc2)CC1	Lmaj promast 96
N#Cc1cc2ccccc2nc1SCC(=O)Nc1ccc(S(=O)(=O)N2CCCC2)cc1	Lmaj promast 96
Cc1nn(Cc2ccccc2)c(C)c1/C=N/NC(=O)CNc1cccc(C(F)(F)F)c1	CHOP inhibitor 70
CCOC(=O)C(=O)Nc1cc([N+](=O)[O-])ccc1C	none
Cc1onc(-c2ccccc2Cl)c1C(=O)Nc1nnc(-c2cccc([N+](=O)[O-])c2)s1	WT yeast gro inh 63.9
Oc1cccc(C(O)CNCc2ccc(OCc3ccc(Cl)cc3Cl)cc2)c1 (centres undefined)	CHOP inhibitor 103.8, Lmaj promast 97.0, WT yeast gro inh 87.7
Cc1ccc(NS(=O)(=O)c2ccc(C(=O)OCC(=O)NCC3CCCO3)cc2)cc1 (centres undefined)	none
Cc1ccc2nc(C)c(C(=O)NN=C3CCCCCC3)n2c1	none
CCN(CC)CCc1c(C)[nH]c(C(=O)OCc2ccccc2)c1C	Lmaj promast 100.1
